Screening results: PubChem, National Center for Advancing Translational Sciences (NCATS)
FLuc counter: qHTS profiling assay for firefly luciferase inhibitor/activator using purifed enzyme and Km concentrations of substrates (counterscreen for miR-21 project); Luciferin 4-monooxygenase (Photinus pyralis), P08659; purified FLuc, Km substrates, luminescence inhibition; Potency, µM (titrated, usually from 57.5 µM), for the others: at the highest dose activity change, negative = inhibition, usual class: inhibitors; 6.9% of 360,000 active; AID 588342, 2011;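 also: plate controls were vehicle for no effect and reference inhibitor for full effect; nearly all actives have a fitted effect of over 55% in size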
Target sequence (P08659 whole entry, looked up): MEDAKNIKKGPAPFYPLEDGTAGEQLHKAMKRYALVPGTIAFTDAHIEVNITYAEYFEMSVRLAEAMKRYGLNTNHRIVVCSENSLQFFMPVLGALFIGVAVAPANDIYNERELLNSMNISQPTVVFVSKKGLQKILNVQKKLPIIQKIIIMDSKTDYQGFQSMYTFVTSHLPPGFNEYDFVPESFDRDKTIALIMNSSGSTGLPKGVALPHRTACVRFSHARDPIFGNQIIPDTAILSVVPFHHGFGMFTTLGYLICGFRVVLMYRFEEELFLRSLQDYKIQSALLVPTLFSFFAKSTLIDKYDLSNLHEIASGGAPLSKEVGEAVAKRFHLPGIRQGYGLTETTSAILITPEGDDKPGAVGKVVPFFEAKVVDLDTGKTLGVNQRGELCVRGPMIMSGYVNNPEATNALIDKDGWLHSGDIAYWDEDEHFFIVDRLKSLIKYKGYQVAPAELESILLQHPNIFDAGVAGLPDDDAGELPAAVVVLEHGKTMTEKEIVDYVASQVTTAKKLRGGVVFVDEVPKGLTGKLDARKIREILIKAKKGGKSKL
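Biochemical qHTS of compounds, final roughly 60 µM downward over six points, against 10 nM purified firefly luciferase using Km concentrations of substrates (10 uM D-luciferin, 10 uM ATP) in Tris acetate pH 7.5 buffer; luminescence output.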
NPC1 prom act: qHTS Assay for NPC1 Promoter Activators; Huh7 NPC1 promoter luciferase reporter, 24 h; Potency, µM (top dose mostly 9.22 µM), without a hit: at the highest dose activation, usual class: activators; 2.4% of 320,000 active; AID 485313, 2010; also: % of control where 0% means no effect; nearly all actives have a fitted effect of over 60% in size
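Luminescence read-out of NPC1 promoter-driven luciferase in stably transfected Huh7 cells; compounds delivered in DMSO and left 24 h at 37C, 5% CO2, qHTS titration format.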
ELG1 genotoxic: qHTS screen for small molecules that induce genotoxicity in human embryonic kidney (HEK293T) cells expressing luciferase-tagged ELG1; HEK293T ELG1-luciferase reporter, luminescence, 16 h; Potency, µM (titrated, usually from 46 µM), inactives show at the highest dose activity change, positive = activation, actives largely listed as activators; 1.3% of 330,000 active; AID 504466, 2011; also: % of control where 0% means no effect; nearly all actives have a fitted effect of over 60% in size
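Screening used a luciferase reporter fused to human ELG1 in HEK293T cells. Luminescence was read on a CCD plate imager after 16 hr exposure and 30 min ONE-Glo incubation.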
Luc counter: Counterscreen for Luciferase (Kinase-Glo TM) Inhibition | Luciferin 4-monooxygenase (Photuris pensylvanica), Q27757 | 0.28% of 200,000 active | Potency, µM (top dose mostly 38.3 µM), for inactives: at the top dose activity change, negative = inhibition, usual class: inhibitors | AID 1379, 2008 | Kinase-Glo luciferase, ATP luminescence, 8 min; also: % is scaled to controls: 0 for no effect and ±100 for the full control effect; nearly all actives have a fitted effect of over 60% in size
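Luminescence was the read-out, taken after 8-minute incubation at ambient temperature. Luciferase turned over luciferin with 10 uM ATP in imidazole pH 7.2 buffer containing KCl, MgCl2, Tween 20 and BSA.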
SMN2 splice up: qHTS Assay for Enhancers of SMN2 Splice Variant Expression. 2.8% of 210,000 active. Potency, µM (titrated, usually from 46.1 µM), inactives show top-dose activity change, positive = activation, actives largely listed as activators. AID 1458, 2008. HEK293 SMN2-luciferase splicing reporter, luminescence, 30-36 h; also: % of control where 0% means no effect; nearly all actives have a fitted effect of over 55% in size
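HEK293 cells carry an SMN2 […]–luciferase reporter in which exon 7 inclusion puts luciferase in frame. Cells were plated 10-12 h before compound addition, then incubated 30-36 h at 37C. ONE-Glo luminescence was read; sodium butyrate at 4.5 mM final served as control.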
Rab9 prom act: qHTS Assay for Rab9 Promoter Activators | Potency, µM (titrated, usually from 9.22 µM), without a hit: at the top dose activation, negative = inhibition, hits mostly activators | AID 485297, 2010 | 2.8% of 320,000 active | Huh7 Rab9 promoter-luciferase reporter, luminescence, 24 h; also: % of control where 0% means no effect; nearly all actives have a fitted effect of over 60% in size
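Stable Rab9-luc Huh7, 1500 cells/well, 2 h settle; cmpd in DMSO, 24 h, 37 °C/5% CO2; luciferase reagent 10 min RT; luminescence.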
Numbers without * were called inactive; ? = inconclusive; nt = no result given; [ ] = dose if it differs, or a comment. Only some compounds are listed: those with a hit (about 7.5% of all), similar ones and a draw of the others. Calls follow the shape of the dose curve; as a rule, active = well fitted curve in the direction sought with a large enough effect; inconclusive = small, poorly fitted or top-dose-only effect, or another doubt; inactive = no such curve, though single readings can be large; an effect the other way counts as inactive or inconclusive. Potency is read from the fitted curve at half-maximal effect.

SMILES	FLuc counter	NPC1 prom act	ELG1 genotoxic	Luc counter	SMN2 splice up	Rab9 prom act
CCCCC(=O)Nc1ccc(C(=O)c2ccccc2)cc1	?	8%	12%	3%	3%	24%
COc1ccc(NC(=O)/C=C/c2ccc(F)cc2)cn1	11µM*	?	12%	-1%	?	?
O=S1(=O)C=C(Sc2nc3ccccc3s2)c2ccccc21	2.7µM*	-33%	-45%	0%	-108%	-34%
Clc1c(-c2ccccc2)nnn1-c1ccccc1	3.4µM*	2.2µM*	8.2µM*	-11%	10µM*	2.2µM*
O=C(O)CCc1ccc(-c2ccccc2)n1-c1cccc(Br)c1	?	nt	nt	nt	0%	nt
C/C(=C\C(=O)c1ccc(Br)cc1)Nc1ccc(Cl)cc1	27µM*	13%	?	-2%	nt	14%
COc1ccc2[nH]c(=O)c(CN(C(=O)C(C)C)c3ccccc3OC)cc2c1	-1%	0%	0%	nt	nt	0%
CCCCc1ccc(-c2nc(-c3ccncc3)no2)cc1	1.9µM*	0.45µM*	23µM*	-7%	13µM*	0.35µM*
COC(=O)C(C)Oc1ccc2cc(-c3ccccc3)c(=O)oc2c1 (configuration not stated)	24µM*	-1%	3%	nt	nt	-4%
C/C(=C\C(=O)c1ccc(C)o1)Nc1ccc(C(=O)O)cc1C	9.5µM*	1%	11%	3%	30%	-4%
Cc1cc(C(=O)Cn2ncc(Cl)c(Cl)c2=O)c(C)n1CC(F)(F)F	15µM*	-8%	-15%	1%	?	13%
Cc1nc2ccc([N+](=O)[O-])cc2nc1C	6%	-1%	-2%	-3%	1%	-1%
CCCCCCCC/C=C\CCCCCCCC(=O)OC[C@@H](O)COP(=O)(O)O	nt	nt	nt	-1%	6%	nt
Cc1ccc(C(=O)Nc2cccnc2Cl)cc1Cl	17µM*	?	18µM*	nt	nt	?
O=C(Nc1ccccc1F)c1oc2ccccc2c1NC(=O)c1c(F)cccc1F	-10%	nt	nt	nt	-5%	nt
CCOC(=O)c1c(NC(=O)c2ccccc2C(=O)O)sc2c1CCCC2	0%	-7%	0%	nt	nt	6%
Cc1cccc(-c2noc(C3CCCCC3)n2)c1	3µM*	nt	nt	-8%	24%	nt
COc1ccc(C(=O)N/N=C/c2c(CO)cnc(C)c2O)cc1	21µM*	1%	-10%	-2%	-73%	0%
Cc1ccc(C)c(OCCCn2c(-c3ccc(Cl)cc3)nc3ccccc3c2=O)c1	-2%	nt	nt	nt	-7%	nt
O=C(COc1ccccc1)Nc1nc(-c2cccs2)cs1	?	7%	7%	0%	-10%	-1%
C=CCC(CC=C)(CNC(=O)C(=O)Nc1ccc(C(=O)OCC)cc1)c1ccccc1	-8%	nt	nt	nt	6%	nt
c1ccc(OCCCN2CCCC2)cc1	-1%	0%	-3%	3%	-23%	-4%
O=C(COC(=O)c1cccc(S(=O)(=O)N2CCOCC2)c1)c1ccccc1	13µM*	-4%	-3%	nt	nt	-2%
CCCCNC(=S)N1CCN(c2nc3ccccc3s2)CC1	1%	0%	-5%	-1%	nt	-14%
Clc1ccc(/C=N/Nc2ccccn2)cc1	6.7µM*	?	?	-17%	nt	3.2µM*
SMILES	FLuc counter	NPC1 prom act	ELG1 genotoxic	Luc counter	SMN2 splice up	Rab9 prom act
COc1ccccc1-c1nc2ccccc2nc1-c1ccccc1OC	1%	-2%	-1%	1%	1%	-11%
Cc1cc2oc(=O)cc(C)c2c2occ(-c3ccc(Cl)cc3)c12	-2%	nt	nt	nt	2%	nt
Cc1ccc(C)c(NC(=O)CSc2nc(=O)n(CCN(C)C)c3c2CCC3)c1	0%	nt	nt	nt	nt	nt
COc1cccc(C(=O)Nc2ccc(F)c(F)c2F)c1	17µM*	?	?	-7%	?	?
Cn1cc([N+](=O)[O-])c(C(=O)Nc2ccc(C3CCCCC3)cc2)n1	11µM*	14%	14%	-2%	nt	?
Cc1ccc(NC(=O)C2CCCN(c3cnccn3)C2)cc1Cl (configuration not stated)	-3%	nt	nt	nt	-7%	nt
CCc1ccc(NC(=O)CSc2nc(-c3ccccc3Cl)nc3c2Cc2c(CO)cnc(C)c2O3)cc1	-1%	nt	nt	nt	nt	nt
CS(=O)(=O)c1ccc2nc(NC(=O)c3ccc(=O)[nH]c3)sc2c1	6.7µM*	-7%	6%	nt	nt	7%
O=C(Nc1nnc(-c2ccc(Cl)cc2)o1)c1cccc(N2C(=O)CCC2=O)c1	12µM*	2%	1%	-1%	12%	1%
O=C(CSc1nnc(SCc2cccc3ccccc23)s1)Nc1ccc(C(=O)O)cc1	8.5µM*	-1%	2%	3%	18%	-9%
COc1cc(/C=N/NC(=O)c2ccc3nc[nH]c3c2)cc(OC)c1OC	12µM*	-10%	-4%	nt	nt	-7%
O=C(N/N=C\c1cc(Br)cs1)c1ccncc1	?	-38%	-6%	nt	nt	4%
CCCC(=O)NCCc1c2n(c3ccc(OC)cc13)CCCc1ccccc1-2	nt	-6%[46.1 µM]	nt	-3%	-19%	-19%[46.1 µM]
COc1ccc(N/N=C(\C#N)C(=N)SCc2ccccc2)cc1	27µM*	-4%	-12%	-4%	-5%	-8%
COc1ccc(NC(=O)c2ccc(NC(=O)CSc3nccc(=O)[nH]3)cc2)cc1	15µM*	17%	8%	nt	nt	3%
C=CCN1C(=O)/C(=C\C=C2\N(C)c3ccccc3C2(C)C)SC1=S	-3%	-3%	-1%	-16%	-23%	-3%
Cc1cccc(C(=O)NCC(=O)OCc2cc(=O)n3nc(C4CCCCC4)sc3n2)c1	-11%	nt	nt	nt	nt	nt
O=C(N/N=C/c1cccc([N+](=O)[O-])c1)c1c[nH]c2ccccc12	17µM*	2.2µM*	12%	nt	nt	?
CCOc1ccc(OCCSc2nc3ccccc3[nH]2)cc1	?	2%	8%	4%	-111%	2%
COc1cccc(-c2cc(C(F)(F)F)n3nc(C)c(-c4ccccc4)c3n2)c1	-1%	nt	nt	nt	-14%	nt
Cc1ccc(O)c(NC(=O)c2cc(-c3ccccc3O)no2)c1	6%	nt	nt	nt	nt	nt
Cn1nc(C(=O)Nc2nc3ccc(S(C)(=O)=O)cc3s2)ccc1=O	11µM*	0%	11%	?	-2%	-1%
O=C1c2cccc3c(N4CCCCC4)ccc(c23)C(=O)N1c1cccc(O)c1	19µM*	0%	12%	2%	-10%	0%
